Laboratory results taken from the supplement of paper PMC6555819.

Experiments:
Test in all cases: PBM binding z-score (relative to random genomic background probes); higher = stronger binding; sequences stand for … in GC…GCGATTGACAGCGTAGAATGAAGG
[1] = tested on: PPARg:RXRa DBDmut IVT, anti-RXR (DBD mutation: RXRa K156A/R161A, NR concentration 270 nM, RXRa partner concentration 90 nM)
Method in brief: (§1)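 Scanned fluorescence from custom Agilent 4×180K protein-binding microarrays was regression-normalized. Binding z-scores use random background probes as reference. Ligand-free nuclear receptor dimers were incubated on the arrays for 1 h and detected with antibodies against each partner (one per run).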

[2] = tested on: PPARg:RXRa IVT, anti-PPARg (NR concentration 270 nM, RXRa partner concentration 90 nM)
Method in brief: as §1

[3] = tested on: PPARg DBDmut:RXRa IVT, anti-PPARg (DBD mutation: PPARg1 K132A/R137A, NR concentration 270 nM, RXRa partner concentration 90 nM)
Method in brief: as §1

[4] = tested on: PPARg DBDmut IVT, anti-PPARg (DBD mutation: PPARg1 K132A/R137A, NR concentration 270 nM)
Method in brief: as §1

[5] = tested on: PPARg homodimer (NR concentration 180 nM)
Method in brief: as §1

[6] = tested on: PXR:RXRa (NR concentration 270 nM, RXRa partner concentration 90 nM)
Method in brief: as §1

[7] = tested on: PXR homodimer (NR concentration 270 nM)
Method in brief: as §1

[8] = tested on: RARa:RXR (NR concentration 270 nM, RXRa partner concentration 90 nM)
Method in brief: as §1

[9] = tested on: RARa homodimer (NR concentration 270 nM)
Method in brief: as §1

[10] = tested on: RARb:RXRa (NR concentration 270 nM, RXRa partner concentration 90 nM)
Method in brief: as §1

[11] = tested on: RARb homodimer (NR concentration 270 nM)
Method in brief: as §1

[12] = tested on: RARg:RXRa (NR concentration 270 nM, RXRa partner concentration 90 nM)
Method in brief: as §1

[13] = tested on: RARg homodimer (NR concentration 270 nM)
Method in brief: as §1

[14] = tested on: RXRa DBDmut IVT, anti-RXR (DBD mutation: RXRa K156A/R161A, NR concentration 90 nM)
Method in brief: as §1

[15] = tested on: RXRa homodimer (NR concentration 180 nM)
Method in brief: as §1

[16] = tested on: THRa:RXRa (NR concentration 90 nM, RXRa partner concentration 90 nM)
Method in brief: as §1

[17] = tested on: THRa homodimer (NR concentration 90 nM)
Method in brief: as §1

[18] = tested on: VDR homodimer (NR concentration 270 nM)
Method in brief: as §1

| Sequence | PBM binding z-score [1] | PBM binding z-score [2] | PBM binding z-score [3] | PBM binding z-score [4] | PBM binding z-score [5] | PBM binding z-score [6] | PBM binding z-score [7] | PBM binding z-score [8] | PBM binding z-score [9] | PBM binding z-score [10] | PBM binding z-score [11] | PBM binding z-score [12] | PBM binding z-score [13] | PBM binding z-score [14] | PBM binding z-score [15] | PBM binding z-score [16] | PBM binding z-score [17] | PBM binding z-score [18] |
| --- | --- | --- | --- | --- | --- | --- | --- | --- | --- | --- | --- | --- | --- | --- | --- | --- | --- | --- |
| ACAGACAGGTGAGTGCAGGTAACTCAGCTGGACG | 0.771 | 1.05 | 0.0571 | -0.297 | -0.465 | -0.0581 | -0.0579 | -0.416 | -0.183 | 0.35 | -0.104 | 0.091 | 0.426 | 0.222 | 0.412 | 1.69 | -0.612 | 0.269 |
| CCTTACGGGTCACTCCAGGTTATGGCATCGGAGT | 2.6 | 3.76 | -0.451 | -0.505 | 1.71 | 4.55 | 0.182 | 3.46 | 0.437 | 3.78 | 3.07 | 4.46 | 4.54 | 1.4 | 4.22 | 5.16 | 0.627 | 1.62 |
| CGTCAAAGTTCAAATAAGGTAACGTAAAGCACGC | 0.597 | 2.21 | 0.83 | 1.03 | 4.04 | 5.39 | 5.14 | 4.21 | 2.53 | 5.08 | 4.02 | 5.64 | 6.52 | 4.78 | 5.4 | 5.07 | 2.01 | 4.33 |
| CCTACCGGGCCAAAAAGGTCATTGATGCCGATAA | -0.0213 | 1.89 | -0.195 | -1.09 | 3.48 | 5 | 5.72 | 5.47 | 1.6 | 3.96 | 4.59 | 4.5 | 3.96 | 0.185 | 4.6 | 3.29 | 1.04 | 3.13 |
| ACTCGGAGGACAATGGTCAGAGCTACGCCAGTGA | -0.21 | -0.421 | -1.67 | -0.609 | -0.576 | -0.593 | -0.561 | -0.488 | -0.119 | 1.23 | 0.454 | 0.217 | 0.925 | 0.216 | -0.0471 | 0.235 | -0.526 | -0.36 |
| TCTTGTAGATCAAAGGTTACGAAAGCCGAAGCCT | 2.12 | 3.96 | 0.521 | 0.147 | 1.11 | 2.41 | -0.449 | 3.28 | -0.123 | 2.14 | 1.9 | 2.29 | 1.06 | 0.663 | 3.64 | 1.66 | -0.301 | -0.125 |
| GCTGCTAAGTCAGGTTGGTCAGCTAACGGGTACG | -0.0465 | -0.681 | -1.49 | -1.03 | -0.201 | -0.468 | -0.643 | -0.502 | -0.643 | -0.0361 | 0.212 | -0.383 | -0.568 | -0.027 | -0.344 | -0.197 | -0.581 | -0.246 |
